Source: the supplement of paper PMC8728848
Shown is part of a subset that was picked to be rich in the strongest signals.

Experiments:
Assay in all cases: glycan array binding signal (z-score within array); higher = stronger binding
Details in all cases: glycan notation: IUPAC condensed, linker removed
[1] = target: Fuc(a1-2)Gal(b1-3)GlcNAc(b1-3)[Fuc(a1-2)Gal(b1-3)GlcNAc(b1-6)]GalNAc
How it was run: (§1)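 Columns mapping to the same glycan were averaged after glycan names were converted to IUPAC-condensed notation. The data come from 3228 arrays in the Consortium for Functional Glycomics database, limited to those with an available protein sequence. Binding is reported as a within-array Z-score averaged across arrays of one protein sequence and across linkers.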

Fuc(a1-2)Gal(b1-4)Glc6S = target: Fuc(a1-2)Gal(b1-4)Glc6S
How it was run: as §1

[2] = target: Fuc(a1-2)Gal(b1-4)GlcNAc(b1-2)Man(a1-3)[Fuc(a1-2)Gal(b1-4)GlcNAc(b1-2)Man(a1-6)]Man(b1-4)GlcNAc(b1-4)[Fuc(a1-6)]GlcNAc
How it was run: as §1

[3] = target: Fuc(a1-2)[Gal(a1-3)]Gal(b1-3)GalNAc
How it was run: as §1

[4] = target: Fuc(a1-2)[Gal(a1-3)]Gal(b1-4)GlcNAc(b1-3)[Fuc(a1-2)[Gal(a1-3)]Gal(b1-4)GlcNAc(b1-6)]GalNAc
How it was run: as §1

[5] = target: Fuc(a1-2)[GalNAc(a1-3)]Gal(b1-4)GlcNAc(b1-3)Gal(b1-4)GlcNAc(b1-3)Gal(b1-4)GlcNAc
How it was run: as §1

[6] = target: Fuc(a1-3)[Gal(b1-4)]Glc6S
How it was run: as §1

[7] = target: Fuc(a1-3)[Gal(b1-4)]GlcNAc(b1-6)GalNAc
How it was run: as §1

[8] = target: Fuc(a1-3)[Gal(b1-4)]GlcNAc6S
How it was run: as §1

Gal(a1-2)Gal = target: Gal(a1-2)Gal
How it was run: as §1

Gal(a1-4)Gal(b1-4)Glc = target: Gal(a1-4)Gal(b1-4)Glc
How it was run: as §1

[9] = target: Gal(a1-4)Gal(b1-4)GlcNAc(b1-2)Man(a1-3)[Gal(a1-4)Gal(b1-4)GlcNAc(b1-2)Man(a1-6)]Man(b1-4)GlcNAc(b1-4)GlcNAc
How it was run: as §1

[10] = target: Gal(b1-3)GlcNAc(b1-2)Man(a1-3)[Gal(b1-3)GlcNAc(b1-2)Man(a1-6)]Man(b1-4)GlcNAc(b1-4)GlcNAc
How it was run: as §1

[11] = target: Gal(b1-3)GlcNAc(b1-3)Gal(b1-4)GlcNAc(b1-2)Man(a1-3)[Gal(b1-3)GlcNAc(b1-3)Gal(b1-4)GlcNAc(b1-2)Man(a1-6)]Man(b1-4)GlcNAc(b1-4)GlcNAc
How it was run: as §1

[12] = target: Gal(b1-3)GlcNAc(b1-3)Gal(b1-4)GlcNAc(b1-6)[Gal(b1-3)GlcNAc(b1-3)]Gal(b1-4)Glc
How it was run: as §1

[13] = target: Gal(b1-3)GlcNAc(b1-3)Gal(b1-4)[Fuc(a1-3)]GlcNAc(b1-6)[Gal(b1-3)GlcNAc(b1-3)]Gal(b1-4)Glc
How it was run: as §1

[14] = target: Gal(b1-3)GlcNAc(b1-3)GalNAc
How it was run: as §1

[15] = target: Gal(b1-3)GlcNAc(b1-6)Gal(b1-4)GlcNAc
How it was run: as §1

[16] = target: Gal(b1-3)[Fuc(a1-4)]GlcNAc(b1-3)Gal(b1-4)[Fuc(a1-3)]GlcNAc
How it was run: as §1

Gal(b1-4)GlcNAc = target: Gal(b1-4)GlcNAc
How it was run: as §1

[17] = target: Gal(b1-4)GlcNAc(b1-3)Gal(b1-4)GlcNAc
How it was run: as §1

[18] = target: Gal(b1-4)GlcNAc(b1-3)Gal(b1-4)GlcNAc(b1-2)[Gal(b1-4)GlcNAc(b1-3)Gal(b1-4)GlcNAc(b1-6)]Man(a1-6)[Gal(b1-4)GlcNAc(b1-3)Gal(b1-4)GlcNAc(b1-2)Man(a1-3)]Man(b1-4)GlcNAc(b1-4)GlcNAc
How it was run: as §1

[19] = target: Gal(b1-4)GlcNAc(b1-3)Gal(b1-4)GlcNAc(b1-3)Gal(b1-4)GlcNAc(b1-3)Gal(b1-4)GlcNAc(b1-2)Man(a1-3)[Gal(b1-4)GlcNAc(b1-3)Gal(b1-4)GlcNAc(b1-3)Gal(b1-4)GlcNAc(b1-3)Gal(b1-4)GlcNAc(b1-2)Man(a1-6)]Man(b1-4)GlcNAc(b1-4)[Fuc(a1-6)]GlcNAc
How it was run: as §1

[20] = target: Gal(b1-4)GlcNAc(b1-3)Gal(b1-4)GlcNAc(b1-3)Gal(b1-4)GlcNAc(b1-3)Gal(b1-4)GlcNAc(b1-3)Gal(b1-4)GlcNAc(b1-3)Gal(b1-4)GlcNAc(b1-2)Man(a1-3)[Gal(b1-4)GlcNAc(b1-3)Gal(b1-4)GlcNAc(b1-3)Gal(b1-4)GlcNAc(b1-3)Gal(b1-4)GlcNAc(b1-3)Gal(b1-4)GlcNAc(b1-3)Gal(b1-4)GlcNAc(b1-2)Man(a1-6)]Man(b1-4)GlcNAc(b1-4)GlcNAc
How it was run: as §1

[21] = target: Gal(b1-4)GlcNAc(b1-3)Gal(b1-4)GlcNAc(b1-3)GalNAc
How it was run: as §1

[22] = target: Gal(b1-4)GlcNAc(b1-3)GalNAc
How it was run: as §1

[23] = target: Gal(b1-4)GlcNAc(b1-3)[Gal(b1-4)GlcNAc(b1-6)]Gal(b1-4)GlcNAc
How it was run: as §1

[24] = target: Gal(b1-4)GlcNAc(b1-6)[Gal(b1-4)GlcNAc(b1-3)]GalNAc
How it was run: as §1

B1: PX9937J-pdi-523-26-523 (Parabacteroides distasonis) (protein)
chain: EPVSSISDANYWKSPDLFKAFNIGLHGLLRSQSSYNIFVLGEPRSDIYGDQPFGGEATQGVERFSYNTINAEFTGISNFANFYTTLNQINLMIRRTNETDLLGEAEKNYYLGQAYGLRAYIYFHLLRSWGDVIITTEPTLGSELDISHLDKAASPASEVMDLIKKDIDASEKAFGGDYSYKQGKCYWSKPATLMLKGEVYLWSGRQMGGGTGDYTVAKTALQDLQQNGNLKLQEKFTDVFSFNNKENSEMIFALHSGKEDDFMMWRDYNWRNNMVPQREYMAGYCDETGTPFLEIPGYNLQGLMRYQVKKDHYLKSFREGDTRLKGTLKAVYKKHEDGTLEYIAPIQYKFQGTTLEGSNERSWYDDYPIYRYADALLLLAEAKALLGEDPSTEINAVRERAYGSEYFNAHKNEVAYPNDKGSFYNDNPFEAGDENVMEAILKERLREFFFEGKRWYDLRRFGKDYVLKYTTAQESRLLWPINEGALTNNPALKQTPGY
Question: With B1 as the binder, how does the “glycan array binding signal (z-score)” value [1] read?
Answer: -0.127

Question: What about the “glycan array binding signal (z-score)” value (Fuc(a1-2)Gal(b1-4)Glc6S) of the same binder?
Answer: -0.759

Question: And the “glycan array binding signal (z-score)” value [2]?
Answer: 0.953

Question: What about the “glycan array binding signal (z-score)” value [3] of the same binder?
Answer: -0.16

Question: What about the “glycan array binding signal (z-score)” value [4] of the same binder?
Answer: -0.426

Question: What about the “glycan array binding signal (z-score)” value [5] of the same binder?
Answer: -0.377

Question: And the “glycan array binding signal (z-score)” value [6]?
Answer: -0.103

Question: And the “glycan array binding signal (z-score)” value [7]?
Answer: -0.093

Question: And the “glycan array binding signal (z-score)” value [8]?
Answer: 5.71

Question: And the “glycan array binding signal (z-score)” value (Gal(a1-2)Gal)?
Answer: -0.363

Question: What about the “glycan array binding signal (z-score)” value (Gal(a1-4)Gal(b1-4)Glc) of the same binder?
Answer: 0.596

Question: What about the “glycan array binding signal (z-score)” value [9] of the same binder?
Answer: 2.9

Question: What about the “glycan array binding signal (z-score)” value [10] of the same binder?
Answer: -0.12

Question: And the “glycan array binding signal (z-score)” value [11]?
Answer: 3.05

Question: And the “glycan array binding signal (z-score)” value [12]?
Answer: 0.461

Question: What about the “glycan array binding signal (z-score)” value [13] of the same binder?
Answer: -0.698

Question: What about the “glycan array binding signal (z-score)” value [14] of the same binder?
Answer: -0.708

Question: And the “glycan array binding signal (z-score)” value [15]?
Answer: -0.374

Question: What about the “glycan array binding signal (z-score)” value [16] of the same binder?
Answer: -0.34

Question: And the “glycan array binding signal (z-score)” value (Gal(b1-4)GlcNAc)?
Answer: 0.078

Question: And the “glycan array binding signal (z-score)” value [17]?
Answer: -0.225

Question: And the “glycan array binding signal (z-score)” value [18]?
Answer: 10.4

Question: And the “glycan array binding signal (z-score)” value [19]?
Answer: 0.026

Question: What about the “glycan array binding signal (z-score)” value [20] of the same binder?
Answer: 8.6

Question: And the “glycan array binding signal (z-score)” value [21]?
Answer: 6.57

Question: What about the “glycan array binding signal (z-score)” value [22] of the same binder?
Answer: -0.086

Question: What about the “glycan array binding signal (z-score)” value [23] of the same binder?
Answer: -0.21

Question: What about the “glycan array binding signal (z-score)” value [24] of the same binder?
Answer: -0.149
